# From PubChem BioAssay
# GLS inh = inhibitors of human glutaminase (GLS). O94925. GLS enzymatic activity, qHTS titration. Potency, µM (titrated, usually from 45.5 µM), most hits filed as inhibitors. hit rate 0.21% among 410,000. AID 624170
#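 Coupled fluorescence readout: glutamate oxidase/HRP/Amplex Red detect glutamate formed by hKGA from L-glutamine (1 mM solution added). Buffer 45 mM KH2PO4 pH 8.2, 0.02% Tween-20; reads at t0 and 30 min RT.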
# BAZ2B inh = BAZ2B (human) inhibition; Potency, µM (titrated, usually from 114 µM), most hits filed as inhibitors; hit rate 4.4% among 360,000; AID 504333; AlphaScreen BAZ2B-H3K14Ac peptide displacement; also: nearly all actives have a fitted effect of over 60% in size
#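 Multi-concentration screen (max 110 uM) measuring displacement of acetylated histone H3 peptide from BAZ2B by AlphaScreen, using 50 nM protein, 50 nM peptide and 10 ug/mL streptavidin donor plus Ni-chelate acceptor beads.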
# JMJD2A Tudor inh = blocks the human JMJD2A Tudor domain; O75164; AlphaScreen JMJD2A-Tudor / H3K4me3 peptide binding; Potency, µM (highest dose often 114 µM), most hits filed as inhibitors; hit rate 4.4% among 390,000; AID 504339; also: nearly all actives have a fitted effect of over 50% in size
# HP1b binding inh = inhibitors of HP1-beta chromodomain binding to methylated histone tails. P83916. AlphaScreen HP1-beta / biotin-H3K9me3 peptide binding. Potency, µM (top dose mostly 114 µM), hits mostly inhibitors. hit rate 0.56% among 390,000; also: nearly all actives have a fitted effect of over 70% in size
# Target sequence (P83916 whole entry, looked up): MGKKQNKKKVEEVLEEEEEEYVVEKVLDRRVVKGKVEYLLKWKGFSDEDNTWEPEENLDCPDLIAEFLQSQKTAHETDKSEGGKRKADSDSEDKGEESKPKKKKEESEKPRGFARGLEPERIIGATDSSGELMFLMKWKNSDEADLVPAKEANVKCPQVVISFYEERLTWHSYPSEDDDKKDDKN
#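 Compound inhibition of the preformed complex between 50 nM HP1-beta and 50 nM biotinylated H3K9me3 peptide was read by AlphaScreen. Buffer was PBS pH 7.4 with 0.01% Tween-20. Incubations ran 30 min at room temperature, with 10 ug/mL donor/acceptor beads.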
# G9a inh = blocks human histone lysine methyltransferase G9a; Q96KQ7; Potency, µM (series often up to 102 µM), most hits filed as inhibitors; AID 504332; G9a H3K9 monomethylation, AlphaScreen, 2 h; hit rate 8.8% among 350,000; also: nearly all actives have a fitted effect of over 75% in size
# Target sequence (Q96KQ7 913-1193 limits assumed): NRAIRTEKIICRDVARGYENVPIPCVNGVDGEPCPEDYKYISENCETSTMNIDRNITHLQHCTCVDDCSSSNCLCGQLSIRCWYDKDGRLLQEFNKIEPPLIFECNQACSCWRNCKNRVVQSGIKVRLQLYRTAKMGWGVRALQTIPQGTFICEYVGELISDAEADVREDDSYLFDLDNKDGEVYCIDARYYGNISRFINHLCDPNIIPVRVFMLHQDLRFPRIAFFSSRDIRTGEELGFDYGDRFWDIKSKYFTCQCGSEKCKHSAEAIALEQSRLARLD
#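 AlphaScreen read-out: biotin-H3K9 peptide (500 nM) methylation by 20 nM enzyme with 20 uM SAM, 2 h at room temperature after 15 min compound preincubation; anti-monomethyl H3K9 antibody plus donor/acceptor beads, 10 min dark.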
# Hits are given with their value; . = inactive; ? = inconclusive; / = not tested or not shown; [ ] = remark or other dose. Most compounds without a hit are left out; they make up all but 10% or so of the library. Calls follow the shape of the dose curve; as a rule, active = well fitted curve in the direction sought with a large enough effect; inconclusive = small, poorly fitted or top-dose-only effect, or another doubt; inactive = no such curve, though single readings can be large; an effect the other way counts as inactive or inconclusive.
SMILES,GLS inh,BAZ2B inh,JMJD2A Tudor inh,HP1b binding inh,G9a inh
COc1ccc(-c2ccc(CCC(=O)O)o2)cc1,.,.,79µM,.,28µM
CCOc1ccc(NS(=O)(=O)c2ccc3[nH]c4c(c3c2)CCCCC4)cc1,.,.,28.2µM,.,?
CCOc1ccc(NC(=O)c2cc3ccccc3cc2O)cc1,?,56.2µM,79.4µM,.,.[12.7 µM]
CCSc1nc(N)c2c(C)c(C)sc2n1,.,.,.,.,.
Fc1ccc(-c2nc3nc4ccccc4nc3n2Cc2ccco2)cc1,.,.,.,.,.
CCO/C(=C/c1sc2ccc(OC)cc2[n+]1CCCS(=O)(=O)[O-])CC,/,.,.,.,.
CCNc1c([N+](=O)[O-])ncn1C,.,.,.,.,.
Cc1ccc2nc3c(c(N)c2c1)CCN3c1ccccc1,.,56µM,0.79µM,?,18µM
CCCCCOc1ccc(NC(=O)C(=O)NCCCn2ccnc2)cc1,.,.,.,.,.[12.7 µM]
C[C@@H]1CN([C@H](C)CO)C(=O)CCCn2nncc2CO[C@H]1CN(C)Cc1ccc(-c2ccccc2)cc1,.,/,/,/,/
O=C(COc1coc(CN2CCN(c3cccc(Cl)c3)CC2)cc1=O)NC1CCCC1,.,.,.,.,.
CCCS(=O)(=O)N1CCN(Cc2ccc(OCc3ccccc3)c(OC)c2)CC1,.,/,28µM,?,/
CCOc1ccc(OCCn2ccnc2)cc1,.,50µM,5µM,?,10µM
COc1cc2c(cc1OC)C(C)N(C(=O)c1cc3n(n1)C(C(F)(F)F)CC(c1ccco1)N3)CC2 (stereo not given),.,?,?,.,18µM
Cc1cccc(-n2c(Cn3nc(C)c([N+](=O)[O-])c3C)n[nH]c2=S)c1,.,.,22µM,.,?
Cc1ccc(N=C2NC(=O)/C(=C/c3cccn3C)S2)cc1C,.,.,.,.,.
Fc1ccc(-n2ncc3c(NCCCn4ccnc4)ncnc32)cc1,.,.,.,.,.
Cc1c(N=CC=Nc2c(C)n(C)n(-c3ccccc3)c2=O)c(=O)n(-c2ccccc2)n1C,/,.,/,/,.
CC(Sc1nc2sccc2c(=O)n1-c1ccccc1)C(N)=O (stereo not given),.,.,.,.,.
O=C1S/C(=C\c2ccccc2)C(=O)N1CC(O)Cn1c2ccccc2c2ccccc21 (stereo not given),.,.,.,.,.
Cc1cc(Cl)cc(Br)c1OCCCCn1cncn1,.,50.1µM,3.55µM,?,?
CC(C)CCNc1nc(N)c([N+](=O)[O-])c(N2CCCCCC2)n1,.,.,.,.,.
COc1cccc(-c2cc(C(=O)NCCCn3ccnc3)c3ccccc3n2)c1,.,?,.,.,3.2µM
Cc1cccc(NS(=O)(=O)c2cc3c(cc2C)NC(=O)CO3)c1,.,.,.,.,/
CCc1nn(CC(=O)NCCCN2CCc3ccccc3C2)c(=O)c2cc3sccc3n12,.,.,.,.,45µM
SMILES,GLS inh,BAZ2B inh,JMJD2A Tudor inh,HP1b binding inh,G9a inh
Oc1ccc(Nc2nc(-c3ccccc3O)nc3ccccc23)cc1,.,?,?,.,50µM
Oc1ccc(CN2CCN(c3ccccc3)CC2)c2cccnc12,.,?,.,.,3.2µM
COc1ccc(C(=O)Nc2ccc(-c3n[nH]c(=S)o3)cc2)cc1,.,?,?,.,1.8µM
COc1ccc(CC(=O)N(CC2CCCO2)c2nc3ccccc3s2)cc1 (stereo not given),.,.,.,.,.
COCCCNC(=O)c1cccs1,.,.,.,.,.
c1ccc(-c2csc(Nc3ncccn3)n2)cc1,.,.,.,.,.
Cc1nc2ccccc2c2oc(C(=O)NCCCN3CCCC3=O)cc12,.,.,.,.,.
COC(=O)CC1C(=O)NCCN1C(=S)Nc1ccccc1 (stereo not given),.,.,.,.,.
CCC(=O)OCCNc1cc(Sc2nc3ccccc3s2)c2nonc2c1[N+](=O)[O-],?,.,.,?,2µM
COc1ccc(OC)c2[nH]c(=O)c(CCNC(=S)NC(C)(C)C)cc12,.,/,.,.,.
CN1/C(=C\C(=O)CSc2nnc(NCc3ccccc3)s2)C(C)(C)c2ccccc21,.,?,?,.,3.2µM
CCCn1nc(NC(=O)c2ccco2)c2cc3ccc(C)cc3nc21,.,.,.,.,.[2.33 µM]
COc1ccc(/C=C/C(=O)c2ccc(C)c([N+](=O)[O-])c2)cc1O,.,?,?,.,45µM
Cc1cccn2cc(-c3cc4ccccc4oc3=O)nc12,.,.,89µM,.,/
CSCCC(NC(=O)c1cccc(S(=O)(=O)N2CCN(C(C)=O)CC2)c1)c1nc2ccccc2[nH]1 (stereo not given),.,/,.,.,/
